Source: PubChem BioAssay AID743402 (Broad Institute, 2014)
The whole screen tested about 1,200 compounds, of which about 140 (12%) were called active.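 How the source made its calls: active means fitted curve falls past -35% activity change at a dose under twice the top valid dose, in every replicate test; inconclusive means replicate tests disagree on the call; inactive means the rest, including activity in the opposite direction.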 Not all results are given here.

Test: restoration of mutant CFTR halide transport – FRT cells, YFP quenching, cherry-pick, dose response (AID 743402);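 further: compounds act as correctors raising surface CFTR-F508del before acute activation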
Settings: FRT CFTR-F508del YFP iodide quenching, 24 h, channel opened with forskolin and a potentiator; series mostly up to 26 µM

Activity change, negative = more quenching (active), inactive:
O=C1c2ccccc2C(=O)c2c1cccc2N(CCO)CCO
COc1ccc(S(=O)(=O)NCc2ccccn2)cc1NC(=O)c1ccccc1F
COc1cccc(N2CCN(C(=O)c3ccc(CS(=O)c4ccc(C)cc4)o3)CC2)c1 (stereo unspecified)
O=C(NCCOc1ccccc1)c1cc([N+](=O)[O-])ccc1N1CCOCC1
COc1ccc(OC)c(-c2cnc(OC(C)(C)C)nc2OC(C)(C)C)c1
COc1ccc([C@H]2CC(=O)C=C(c3c(OC)cccc3OC)C2)cc1
CC(C)C[C@H]1CN([C@@H](CC(C)C)CN2CCC[C@@H]2CN2C(=S)NC[C@@H]2Cc2ccc(O)cc2)C(=S)N1CCc1ccccc1
CCOC(=O)c1c(C)[nH]c(C(=O)N/N=C\c2ccccc2O)c1C
N#CC1=C(N)Oc2cc(N)ccc2C1c1cccc(F)c1 (stereo unspecified)
COc1ccccc1C#Cc1ccc2c(c1)O[C@@H](CN(C)Cc1cccnc1)[C@H](C)CN([C@H](C)CO)S2(=O)=O
COc1ccc([C@H]2C[C@H](O)[C@@H](n3cc(-c4ccc(F)cc4)nn3)CN2Cc2cccs2)cc1
COc1cc(C(=O)Nc2ccccc2C(=O)Nc2ccccn2)cc(OC)c1OC
COc1cccc(S(=O)(=O)N(C)C[C@@H]2Oc3cc(C4=CCCC4)ccc3S(=O)(=O)N([C@H](C)CO)C[C@H]2C)c1
CCCCNC(=O)CSc1nc2ccc(C)cc2[nH]1
COc1cc(/C=C(\C#N)c2nc3ccccc3[nH]2)cc(OC)c1O
O=C(NCCN1C(=O)S/C(=C\c2ccc(OC(F)F)cc2)C1=O)c1cnccn1
CC(=O)Nc1cccc(-c2ccnc3c2CC(C)(C(=O)Nc2ccc4c(c2)OCO4)O3)c1 (stereo unspecified)
O=C(NN=C1CCCC1)c1[nH]c2ccc(Cl)cc2c1-c1ccccc1
COc1cc(OC)c2c(-c3cccc(-c4sccc4C(C)=O)c3)cc(=O)oc2c1
CC(C)Oc1ncnc2c1[nH]c1ccccc12
O=c1[nH]c(/C=C/c2ccccc2F)nc2ccccc12
Cc1cccc(N2CCN(C(=O)c3ccc4[nH]c(C)c(C)c4c3)CC2)c1C
O=C1C=CCC(/C=C/c2ccccc2)O1 (stereo unspecified)
COc1ccc2c3c([nH]c2c1)[C@@H](CO)N(C(=O)C1CCOCC1)CC31CCN(Cc2cccc(F)c2)CC1
CN(Cc1ccccc1)S(=O)(=O)c1ccc(NC(=S)NC(=O)C2CCCC2)cc1
COc1ccc(NC(=O)c2nc(C)c(C3(C)CC(c4cccnc4)=NO3)s2)cc1 (stereo unspecified)
